The source of these data is ChEMBL document CHEMBL3988442, “University of Dundee, Small-Polar-MMV Screening Library” (2021).

Structures are written as SMILES.

This experiment deals with T1, Aspartate--tRNA(Asp/Asn) ligase (Mycobacterium tuberculosis (strain ATCC 25618 / H37Rv)) (UniProt P9WFW3).
T1 sequence (whole entry): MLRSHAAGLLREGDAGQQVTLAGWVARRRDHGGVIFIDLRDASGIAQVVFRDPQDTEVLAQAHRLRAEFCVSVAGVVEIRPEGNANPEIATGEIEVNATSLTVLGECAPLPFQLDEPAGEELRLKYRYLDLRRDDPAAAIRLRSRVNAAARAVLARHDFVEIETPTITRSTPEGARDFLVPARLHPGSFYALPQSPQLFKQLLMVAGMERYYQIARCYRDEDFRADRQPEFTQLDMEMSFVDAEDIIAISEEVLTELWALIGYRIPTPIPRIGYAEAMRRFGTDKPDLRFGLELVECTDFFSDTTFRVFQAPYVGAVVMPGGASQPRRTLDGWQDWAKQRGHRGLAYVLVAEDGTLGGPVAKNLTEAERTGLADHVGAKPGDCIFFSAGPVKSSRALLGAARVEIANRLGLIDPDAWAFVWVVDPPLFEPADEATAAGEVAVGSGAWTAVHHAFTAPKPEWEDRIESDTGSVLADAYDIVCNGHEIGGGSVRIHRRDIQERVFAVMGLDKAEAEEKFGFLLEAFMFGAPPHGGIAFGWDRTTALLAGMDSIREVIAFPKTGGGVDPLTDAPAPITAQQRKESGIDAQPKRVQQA
The experiment is described as follows: Assay for Asp RNA synthetase-1 from Mycobacterium tuberculosis. Format: functional. Also noted: scale not given: in the data most compounds retested in dose-response had high values. As to conditions: 30 µM.
`O=C(Nc1ccc(CCN2CCC(O)CC2)cc1)Nc1cccnc1`: the Percent Effect is -0.212%.

In the case of `O=C(C1=CCCC1)N1CCC[C@]2(C[C@@H](OCc3ccncc3)CO2)C1`, the Percent Effect came out at 5.27%.

Regarding `Cc1cnn(CC(C)NCc2csc(-c3ccsc3)n2)c1` (stereo not given), the Percent Effect was -7.44%.

Consider `CN(C)CC1CN(Cc2cccc(C(=O)N(C)C)c2)CCO1` (stereo not given), for which the Percent Effect was -3.06%.

In the case of `Cn1cc(CN2CCC3(CC2)CC(c2ccncc2)C(=O)N3)cn1` (stereo not given), the Percent Effect is 12.5%.

Regarding `CCCc1nc(C(C)(C)NC(=O)C2CC(=O)N(CC3CC3)C2)no1` (stereo not given), the Percent Effect was 3.35%.

Regarding `O=C(c1cscn1)N1CCC2(CCN(Cc3nccs3)C2)CC1`, the Percent Effect was 1.85%.

Take `O=C(NCCNc1ccc(C(F)(F)F)cn1)c1ccc(Br)cc1F`: the Percent Effect was -0.778%.

Regarding `CC(C)COCC(NC(=O)c1ccccn1)c1ccco1` (stereo not given), the Percent Effect is -1.2%.

As to `CC(C)Oc1ccccc1C1CC(=O)Nc2c1cnn2C` (stereo not given), the Percent Effect was 2.79%.

Consider `CNc1nc2c(s1)C(c1c(Cl)cccc1Cl)CC(=O)N2` (stereo not given), for which the Percent Effect came out at 50.9%.

As for `Cc1csc(N2CCN(C(=O)CCC(=O)c3ccc(C)s3)CC2)n1`, the Percent Effect was -2.27%.

Turning to `Cn1cc(C[C@H]2[C@H](N3CCOCC3)CCN2C(=O)c2ccco2)cn1`, the Percent Effect is -2.37%.

`COc1ccc(C(=O)N2CCC(Nc3cccnn3)CC2)c(OC)c1`: the Percent Effect is -0.568%.

For `O=C(CN1CCCC(c2ccc(C(=O)O)cc2)C1)NC1CC1` (stereo not given), the Percent Effect was -1.07%.

In the case of `c1ccc(-c2noc3c2CN(CC2CC2)CC3)cc1`, the Percent Effect was determined as 4.77%.

For `CC(C)c1nc(CC(=O)N2CCCC(n3cncn3)C2)cs1` (stereo not given), the Percent Effect was -4.06%.

Consider `Cc1nc(C2CCCN(C(=O)c3ccco3)C2)no1` (stereo not given), for which the Percent Effect is -1.47%.

Regarding `CCCS(=O)(=O)N1CCC2(CN(c3ccsc3)C(=O)CN2C)C1` (stereo not given), the Percent Effect was -3.98%.

With `N#Cc1cc(NS(=O)(=O)c2ccc(C(=O)O)cc2F)ccc1F`, the Percent Effect turned out to be 2.89%.

In the case of `COc1ncccc1NC(=O)C1CCS(=O)(=O)C1` (stereo not given), the Percent Effect was -3.61%.

Consider `CC(NC(=O)NCc1ccc(Cl)cc1)c1ccccn1` (stereo not given), for which the Percent Effect amounted to 0.364%.

Regarding `CN(Cc1cncnc1)Cc1cn2c(n1)CN(C1CCOC1)CC2` (stereo not given), the Percent Effect is 7.69%.

With `Cc1noc(CN(Cc2ccc3c(c2)OCO3)C2CCCC2)n1`, the Percent Effect was determined as 1.87%.

In the case of `Cn1ccnc1CN1CCCN(C(=O)c2ccc(Cl)o2)CC1`, the Percent Effect is -4.19%.

Consider `COCCN(Cc1ccc(F)cc1Cl)C(=O)c1cccc[n+]1[O-]`, for which the Percent Effect was -4.34%.

In the case of `Cc1cc(CN(C)C(=O)NC2CCS(=O)(=O)C2)no1` (stereo not given), the Percent Effect was -1.18%.

On to `CCN(CC)C(CNS(=O)(=O)c1ccc(C(=O)NC)cc1)c1ccco1` (stereo not given), for which the Percent Effect was -2.1%.

Consider `Cn1cc(CN2C[C@@H]3COC[C@]3(CNC(=O)c3ccsc3)C2)cn1`, for which the Percent Effect was determined as 0.656%.

On to `O=C(Cn1c(=O)n(Cc2ccco2)c2ncccc21)NC1CCCCC1`, for which the Percent Effect was -3.2%.

For the compound `CC(Nc1cccc(CN2CCOC2=O)c1)C(=O)N1CCNC1=O` (stereo not given), the Percent Effect is -0.922%.

On to `Cc1ccc(F)cc1S(=O)(=O)N(C)CC(N)=O`, for which the Percent Effect came to 2.69%.

On to `CCc1ncc2c(n1)CN(Cc1nc(-c3ccsc3)oc1C)CC2`, for which the Percent Effect was 2.25%.

In the case of `CCn1ccnc1CN(C)CC1CCCN1c1cccnn1` (stereo not given), the Percent Effect was 7.69%.

`CC(C)Oc1ncc(C(=O)N2CCC(NC(=O)C3CC3)CC2)cc1Cl`: the Percent Effect was -4.56%.

On to `NC(=O)C1CCN(c2nc3nccc(-c4ccccc4)c3c(=O)[nH]2)CC1`, for which the Percent Effect is -4.72%.

As for `COc1ncccc1NC(=O)NC1CCOc2ccccc21` (stereo not given), the Percent Effect was -3.76%.

On to `CC1(C)Cc2ccccc2-c2nc(NCCO)[nH]c(=O)c21`, for which the Percent Effect came out at 3.08%.

Regarding `COc1cccc(COCC(=O)N2CCCC(n3ccnc3)C2)c1` (stereo not given), the Percent Effect is -3.41%.

Turning to `c1cncc(COCc2nnc3n2CCN(Cc2ccoc2)C3)c1`, the Percent Effect was -0.0297%.
